# Source: the supplement of paper PMC8728848
# Only a selection was taken, and the strongest signals are over-represented in it overall.
# B1: SalT (Orysata sativa) (protein)
# chain: MTLVKIGLWGGNGGSAQDISVPPKKLLGVTIYSSDAIRSIAFNYIGVDGQEYAIGPWGGGEGTSTEIKLGSSEHIKEISGTHGPVYDLADIVTYLKIVTSANNTYEAGVPNGKEFSIPLQDSGHVVGFFGRSGTLIDAIGIYVHPILEQKLISEEDLNSAVDHHHHHH
# B2: Tap1 (Sordaria macrospora), Q50IV4 (protein)
# chain: MSHHHHHHHHYTLHLRLINDTSDTLTLVEQTSWWGKNTIWSQVRSTGVHVLSMAASGSSGMLRFQTSKGDFFAVAVGVHNYKRWCDVLVDTADEAPLTKLHPKYYDDKDAKYQALWAQASEFEAKSKSGKTVRIKFYQADGNVLRATVEYL
# Assays:
# Test in all cases: glycan array binding signal (z-score within array); higher = stronger binding
# Conditions in all cases: glycan notation: IUPAC condensed, linker removed
# [1] = molecular target: Man(a1-3)[Man(a1-6)]Man(a1-6)[Man(a1-3)]Man(b1-4)GlcNAc(b1-4)GlcNAc
# Procedure, shortened: (§1)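 From the Consortium for Functional Glycomics database, 3228 arrays were curated, keeping only those whose protein sequence was available. Binding is given as a within-array Z-score averaged across arrays sharing a protein sequence and across linkers. Negative Z-scores can be read as non-binding.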
# [2] = molecular target: Man(a1-3)[Man(a1-6)]Man(b1-4)GlcNAc(b1-4)GlcNAc
# Procedure, shortened: as §1
# [3] = molecular target: Neu5Ac(a2-3)Gal(b1-3)GalNAc(b1-4)[Neu5Ac(a2-3)]Gal(b1-4)Glc
# Procedure, shortened: as §1
# [4] = molecular target: Neu5Ac(a2-3)Gal(b1-4)[Fuc(a1-3)]GlcNAc(b1-3)Gal(b1-4)[Fuc(a1-3)]GlcNAc(b1-3)Gal(b1-4)[Fuc(a1-3)]GlcNAc
# Procedure, shortened: as §1
# Neu5Ac(a2-6)Gal = molecular target: Neu5Ac(a2-6)Gal
# Procedure, shortened: as §1
# [5] = molecular target: Neu5Ac(a2-6)Gal(b1-4)GlcNAc(b1-2)Man(a1-3)[Neu5Ac(a2-6)Gal(b1-4)GlcNAc(b1-2)Man(a1-6)]Man(b1-4)GlcNAc(b1-4)GlcNAc
# Procedure, shortened: as §1
# [6] = molecular target: Neu5Ac(a2-6)Gal(b1-4)GlcNAc(b1-2)Man(a1-3)[Neu5Ac(a2-6)Gal(b1-4)GlcNAc(b1-2)Man(a1-6)]Man(b1-4)GlcNAc(b1-4)[Fuc(a1-6)]GlcNAc
# Procedure, shortened: as §1
# [7] = molecular target: Neu5Ac(a2-6)Gal(b1-4)GlcNAc(b1-2)Man(a1-6)[Man(a1-3)]Man(b1-4)GlcNAc(b1-4)GlcNAc
# Procedure, shortened: as §1
# [8] = molecular target: Neu5Ac(a2-6)Gal(b1-4)GlcNAc(b1-3)GalNAc
# Procedure, shortened: as §1
# Neu5Ac(a2-6)GalNAc = molecular target: Neu5Ac(a2-6)GalNAc
# Procedure, shortened: as §1
# [9] = molecular target: Neu5Ac(a2-6)GalNAc(b1-4)GlcNAc6S
# Procedure, shortened: as §1
# Fuc(a1-2)Gal(b1-3)GalNAc = molecular target: Fuc(a1-2)Gal(b1-3)GalNAc
# Procedure, shortened: as §1
# [10] = molecular target: Fuc(a1-2)[Gal(a1-3)]Gal(b1-4)Glc
# Procedure, shortened: as §1
# [11] = molecular target: Fuc(a1-2)[Gal(a1-3)]Gal(b1-4)GlcNAc(b1-2)Man(a1-3)[Fuc(a1-2)[Gal(a1-3)]Gal(b1-4)GlcNAc(b1-2)Man(a1-6)]Man(b1-4)GlcNAc(b1-4)GlcNAc
# Procedure, shortened: as §1
# [12] = molecular target: Fuc(a1-2)[Gal(a1-4)]Gal(b1-4)GlcNAc
# Procedure, shortened: as §1
# [13] = molecular target: Fuc(a1-2)[GalNAc(a1-3)]Gal(b1-3)GalNAc(a1-3)[Fuc(a1-2)]Gal(b1-4)GlcNAc
# Procedure, shortened: as §1
# [14] = molecular target: Gal(a1-4)Gal(b1-3)GlcNAc(b1-2)Man(a1-3)[Gal(a1-4)Gal(b1-3)GlcNAc(b1-2)Man(a1-6)]Man(b1-4)GlcNAc(b1-4)GlcNAc
# Procedure, shortened: as §1
# Gal(a1-6)Glc = molecular target: Gal(a1-6)Glc
# Procedure, shortened: as §1
# Gal(b1-2)Gal = molecular target: Gal(b1-2)Gal
# Procedure, shortened: as §1
# [15] = molecular target: Gal(b1-3)Gal(b1-4)GlcNAc(b1-2)Man(a1-3)[Gal(b1-3)Gal(b1-4)GlcNAc(b1-2)Man(a1-6)]Man(b1-4)GlcNAc(b1-4)GlcNAc
# Procedure, shortened: as §1
# Gal(b1-3)GalNAc = molecular target: Gal(b1-3)GalNAc
# Procedure, shortened: as §1
# [16] = molecular target: Gal(b1-3)GlcNAc(b1-2)[Gal(b1-3)GlcNAc(b1-6)]Man(a1-6)[Gal(b1-3)GlcNAc(b1-2)Man(a1-3)]Man(b1-4)GlcNAc(b1-4)GlcNAc
# Procedure, shortened: as §1
# [17] = molecular target: Gal(b1-3)GlcNAc(b1-3)Gal(b1-4)Glc
# Procedure, shortened: as §1
# [18] = molecular target: Gal(b1-3)[Neu5Ac(a2-6)]GalNAc
# Procedure, shortened: as §1
# [19] = molecular target: Gal(b1-3)[Neu5Ac(b2-6)]GalNAc
# Procedure, shortened: as §1
# Gal(b1-4)GlcNAc = molecular target: Gal(b1-4)GlcNAc
# Procedure, shortened: as §1
# [20] = molecular target: Gal(b1-4)GlcNAc(b1-3)Gal(b1-4)Glc
# Procedure, shortened: as §1
# [21] = molecular target: Gal(b1-4)GlcNAc(b1-3)[Gal(b1-4)GlcNAc(b1-6)]Gal(b1-4)GlcNAc
# Procedure, shortened: as §1
# [22] = molecular target: Gal(b1-4)GlcNAc(b1-6)Gal(b1-4)GlcNAc
# Procedure, shortened: as §1
# Gal3S(b1-3)GalNAc = molecular target: Gal3S(b1-3)GalNAc
# Procedure, shortened: as §1
# [23] = molecular target: GlcNAc(a1-4)Gal(b1-4)GalNAc
# Procedure, shortened: as §1
# [24] = molecular target: GlcNAc(a1-4)Gal(b1-4)GlcNAc(b1-3)Gal(b1-4)Glc
# Procedure, shortened: as §1
# [25] = molecular target: GlcNAc(b1-2)Gal(b1-3)GalNAc
# Procedure, shortened: as §1
# [26] = molecular target: GlcNAc(b1-3)Gal(b1-3)GalNAc
# Procedure, shortened: as §1
# GlcNAc(b1-3)GalNAc = molecular target: GlcNAc(b1-3)GalNAc
# Procedure, shortened: as §1
# Kdn(a2-3)Gal(b1-3)GalNAc = molecular target: Kdn(a2-3)Gal(b1-3)GalNAc
# Procedure, shortened: as §1
# Neu5Ac(a2-3)Gal = molecular target: Neu5Ac(a2-3)Gal
# Procedure, shortened: as §1
# [27] = molecular target: Neu5Ac(a2-3)Gal(b1-3)GalNAc
# Procedure, shortened: as §1
# [28] = molecular target: Neu5Ac(a2-3)Gal(b1-3)GalNAc(b1-4)[Neu5Ac(a2-8)Neu5Ac(a2-3)]Gal(b1-4)Glc
# Procedure, shortened: as §1
# [29] = molecular target: Neu5Ac(a2-3)Gal(b1-4)GlcNAc
# Procedure, shortened: as §1
# [30] = molecular target: Neu5Ac(a2-3)Gal(b1-4)GlcNAc(b1-6)[Neu5Ac(a2-3)Gal(b1-3)]GalNAc
# Procedure, shortened: as §1
binder,measurement,setting,value
B1,glycan array binding signal (z-score),[1],3.62
same,glycan array binding signal (z-score),[2],4.94
same,glycan array binding signal (z-score),[3],-0.304
same,glycan array binding signal (z-score),[4],-0.305
same,glycan array binding signal (z-score),Neu5Ac(a2-6)Gal,-0.305
same,glycan array binding signal (z-score),[5],2.81
same,glycan array binding signal (z-score),[6],0.435
same,glycan array binding signal (z-score),[7],4.96
same,glycan array binding signal (z-score),[8],-0.296
same,glycan array binding signal (z-score),Neu5Ac(a2-6)GalNAc,-0.307
same,glycan array binding signal (z-score),[9],-0.303
B2,glycan array binding signal (z-score),Fuc(a1-2)Gal(b1-3)GalNAc,2.96
same,glycan array binding signal (z-score),[10],-0.234
same,glycan array binding signal (z-score),[11],-0.244
same,glycan array binding signal (z-score),[12],-0.242
same,glycan array binding signal (z-score),[13],-0.246
same,glycan array binding signal (z-score),[14],-0.221
same,glycan array binding signal (z-score),Gal(a1-6)Glc,-0.248
same,glycan array binding signal (z-score),Gal(b1-2)Gal,-0.207
same,glycan array binding signal (z-score),[15],-0.225
same,glycan array binding signal (z-score),Gal(b1-3)GalNAc,3.97
same,glycan array binding signal (z-score),[16],-0.179
same,glycan array binding signal (z-score),[17],-0.23
same,glycan array binding signal (z-score),[18],4.09
same,glycan array binding signal (z-score),[19],-0.25
same,glycan array binding signal (z-score),Gal(b1-4)GlcNAc,-0.237
same,glycan array binding signal (z-score),[20],-0.235
same,glycan array binding signal (z-score),[21],-0.264
same,glycan array binding signal (z-score),[22],-0.224
same,glycan array binding signal (z-score),Gal3S(b1-3)GalNAc,5.01
same,glycan array binding signal (z-score),[23],0.868
same,glycan array binding signal (z-score),[24],-0.223
same,glycan array binding signal (z-score),[25],2.86
same,glycan array binding signal (z-score),[26],2.84
same,glycan array binding signal (z-score),GlcNAc(b1-3)GalNAc,1.62
same,glycan array binding signal (z-score),Kdn(a2-3)Gal(b1-3)GalNAc,3.63
same,glycan array binding signal (z-score),Neu5Ac(a2-3)Gal,-0.232
same,glycan array binding signal (z-score),[27],4.27
same,glycan array binding signal (z-score),[28],-0.198
same,glycan array binding signal (z-score),[29],-0.251
same,glycan array binding signal (z-score),[30],1.16
